Data reported in the supplement of paper PMC11732987, “Enantioselective OTUD7B fragment discovery through chemoproteomics screening and high-throughput optimisation” (Communications Chemistry, 2025).

What was measured:
Test in all cases: log2 ratio of Biotin-Ahx-Ub-VS probe labelling (fragment/DMSO); higher = less target engagement (more negative = stronger competition), active = hit call of the paper (q ≤ 0.05, log2 ratio ≤ -1)
Conditions in all cases: compound concentration: 200 uM; treatment time: 3 h
USP34 = USP34 (UniProt Q70CQ2)
USP34, sequence (Q70CQ2 whole entry, the tested form may be a part): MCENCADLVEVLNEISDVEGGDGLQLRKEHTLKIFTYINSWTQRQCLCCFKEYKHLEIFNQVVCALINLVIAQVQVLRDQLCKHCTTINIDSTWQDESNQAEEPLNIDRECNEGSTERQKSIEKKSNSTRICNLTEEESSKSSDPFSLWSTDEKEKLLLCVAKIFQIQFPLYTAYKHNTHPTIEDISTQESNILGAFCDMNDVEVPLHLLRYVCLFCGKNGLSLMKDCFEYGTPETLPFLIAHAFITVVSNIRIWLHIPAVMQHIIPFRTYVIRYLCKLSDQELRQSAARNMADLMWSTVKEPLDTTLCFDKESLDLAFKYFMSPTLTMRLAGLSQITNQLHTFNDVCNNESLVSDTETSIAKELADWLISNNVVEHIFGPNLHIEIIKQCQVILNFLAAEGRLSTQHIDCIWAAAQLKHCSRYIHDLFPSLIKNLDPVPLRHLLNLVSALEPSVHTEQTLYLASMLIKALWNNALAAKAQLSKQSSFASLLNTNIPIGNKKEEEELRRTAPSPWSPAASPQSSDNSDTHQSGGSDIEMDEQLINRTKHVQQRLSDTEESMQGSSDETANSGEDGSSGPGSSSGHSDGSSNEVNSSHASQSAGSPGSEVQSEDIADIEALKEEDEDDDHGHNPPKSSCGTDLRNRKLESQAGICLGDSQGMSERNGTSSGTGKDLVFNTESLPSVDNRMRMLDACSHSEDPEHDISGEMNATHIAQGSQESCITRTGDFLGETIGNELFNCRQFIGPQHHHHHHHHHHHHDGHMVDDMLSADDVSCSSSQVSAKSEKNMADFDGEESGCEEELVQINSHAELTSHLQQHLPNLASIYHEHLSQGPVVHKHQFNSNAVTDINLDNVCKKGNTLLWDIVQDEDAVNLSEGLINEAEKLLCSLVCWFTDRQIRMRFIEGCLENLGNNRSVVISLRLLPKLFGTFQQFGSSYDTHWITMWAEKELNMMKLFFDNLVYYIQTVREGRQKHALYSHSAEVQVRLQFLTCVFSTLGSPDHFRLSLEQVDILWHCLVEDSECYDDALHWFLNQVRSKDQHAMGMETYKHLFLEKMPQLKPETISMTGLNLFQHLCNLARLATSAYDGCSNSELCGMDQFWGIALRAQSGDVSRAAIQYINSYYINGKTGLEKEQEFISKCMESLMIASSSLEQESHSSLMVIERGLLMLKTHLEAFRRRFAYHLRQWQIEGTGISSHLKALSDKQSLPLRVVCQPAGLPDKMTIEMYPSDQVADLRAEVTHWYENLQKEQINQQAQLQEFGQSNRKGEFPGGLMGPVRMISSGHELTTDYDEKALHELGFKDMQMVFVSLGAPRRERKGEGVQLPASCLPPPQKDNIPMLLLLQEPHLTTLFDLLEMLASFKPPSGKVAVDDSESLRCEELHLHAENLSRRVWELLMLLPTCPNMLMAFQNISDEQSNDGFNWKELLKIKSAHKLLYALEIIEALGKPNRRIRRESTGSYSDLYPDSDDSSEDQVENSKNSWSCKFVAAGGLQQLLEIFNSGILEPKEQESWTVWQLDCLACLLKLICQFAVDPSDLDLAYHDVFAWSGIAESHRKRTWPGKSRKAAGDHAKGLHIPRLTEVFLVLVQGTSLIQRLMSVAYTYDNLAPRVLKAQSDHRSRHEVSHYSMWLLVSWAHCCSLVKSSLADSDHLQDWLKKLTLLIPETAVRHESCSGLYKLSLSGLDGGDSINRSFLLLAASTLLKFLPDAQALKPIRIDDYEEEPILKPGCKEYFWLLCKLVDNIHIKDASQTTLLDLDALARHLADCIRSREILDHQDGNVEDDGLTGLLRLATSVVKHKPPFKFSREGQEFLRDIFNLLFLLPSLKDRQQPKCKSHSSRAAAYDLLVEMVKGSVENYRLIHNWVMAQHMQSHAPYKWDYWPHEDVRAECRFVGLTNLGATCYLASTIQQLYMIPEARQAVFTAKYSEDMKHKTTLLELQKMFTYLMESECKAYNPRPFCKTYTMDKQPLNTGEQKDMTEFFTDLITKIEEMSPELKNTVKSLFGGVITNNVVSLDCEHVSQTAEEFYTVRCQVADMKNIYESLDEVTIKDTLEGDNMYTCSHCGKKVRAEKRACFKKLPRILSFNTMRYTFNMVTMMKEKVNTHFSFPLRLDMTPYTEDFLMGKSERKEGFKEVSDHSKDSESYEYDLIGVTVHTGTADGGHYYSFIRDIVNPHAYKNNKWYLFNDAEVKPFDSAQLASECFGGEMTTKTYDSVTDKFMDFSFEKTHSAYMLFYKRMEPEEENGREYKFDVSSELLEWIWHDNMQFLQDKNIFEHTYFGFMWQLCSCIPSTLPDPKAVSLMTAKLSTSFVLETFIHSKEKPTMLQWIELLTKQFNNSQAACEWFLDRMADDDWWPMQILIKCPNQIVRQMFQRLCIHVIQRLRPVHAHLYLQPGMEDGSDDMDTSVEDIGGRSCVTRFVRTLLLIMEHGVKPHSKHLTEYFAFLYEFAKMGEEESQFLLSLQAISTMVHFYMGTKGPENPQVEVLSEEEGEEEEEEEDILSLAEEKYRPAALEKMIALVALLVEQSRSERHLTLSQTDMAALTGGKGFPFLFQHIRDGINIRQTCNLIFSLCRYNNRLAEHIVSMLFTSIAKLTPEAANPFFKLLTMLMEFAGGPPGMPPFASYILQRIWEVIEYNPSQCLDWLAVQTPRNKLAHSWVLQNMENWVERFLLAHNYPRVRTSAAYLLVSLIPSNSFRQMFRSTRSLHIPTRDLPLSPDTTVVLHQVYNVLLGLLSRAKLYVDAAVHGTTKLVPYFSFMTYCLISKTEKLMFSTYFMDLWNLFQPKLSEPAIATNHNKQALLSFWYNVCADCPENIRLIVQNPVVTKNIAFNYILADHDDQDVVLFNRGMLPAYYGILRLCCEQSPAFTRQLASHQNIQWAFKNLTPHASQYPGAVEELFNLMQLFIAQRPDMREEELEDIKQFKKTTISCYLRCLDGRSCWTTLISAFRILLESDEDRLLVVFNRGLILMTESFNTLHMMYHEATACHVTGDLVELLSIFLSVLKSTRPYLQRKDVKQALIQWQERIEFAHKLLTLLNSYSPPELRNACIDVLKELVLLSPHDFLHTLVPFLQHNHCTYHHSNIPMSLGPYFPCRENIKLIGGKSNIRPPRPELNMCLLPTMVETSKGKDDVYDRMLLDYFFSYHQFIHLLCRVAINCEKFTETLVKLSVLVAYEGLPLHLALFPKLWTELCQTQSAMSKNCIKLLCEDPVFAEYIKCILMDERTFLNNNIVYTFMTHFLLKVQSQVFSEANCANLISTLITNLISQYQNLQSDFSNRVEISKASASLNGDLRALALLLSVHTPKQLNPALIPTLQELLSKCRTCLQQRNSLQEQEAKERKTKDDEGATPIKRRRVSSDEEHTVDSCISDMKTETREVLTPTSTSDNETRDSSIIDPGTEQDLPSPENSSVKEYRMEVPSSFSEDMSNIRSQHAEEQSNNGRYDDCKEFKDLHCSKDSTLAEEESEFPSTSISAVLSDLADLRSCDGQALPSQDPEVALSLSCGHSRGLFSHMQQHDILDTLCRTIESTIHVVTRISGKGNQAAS
Method in brief: (§1)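 Average log2 ratios of fragment over vehicle were obtained by unpaired t-test from global-median-normalised Spectronaut label-free quantities. Proteins with ≥2 unique peptides were included. HEK293T lysate (495 µg per sample) was treated in triplicate with fragment at 200 µM or vehicle for 3 h, then with Biotin-Ahx-Ub-VS at 0.5 µM final for 1 h, and labelled DUBs were NeutrAvidin-enriched and run by diaPASEF LC-MS/MS.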

USP36 = biological target: T1, USP36 (UniProt Q9P275)
T1 sequence (whole entry): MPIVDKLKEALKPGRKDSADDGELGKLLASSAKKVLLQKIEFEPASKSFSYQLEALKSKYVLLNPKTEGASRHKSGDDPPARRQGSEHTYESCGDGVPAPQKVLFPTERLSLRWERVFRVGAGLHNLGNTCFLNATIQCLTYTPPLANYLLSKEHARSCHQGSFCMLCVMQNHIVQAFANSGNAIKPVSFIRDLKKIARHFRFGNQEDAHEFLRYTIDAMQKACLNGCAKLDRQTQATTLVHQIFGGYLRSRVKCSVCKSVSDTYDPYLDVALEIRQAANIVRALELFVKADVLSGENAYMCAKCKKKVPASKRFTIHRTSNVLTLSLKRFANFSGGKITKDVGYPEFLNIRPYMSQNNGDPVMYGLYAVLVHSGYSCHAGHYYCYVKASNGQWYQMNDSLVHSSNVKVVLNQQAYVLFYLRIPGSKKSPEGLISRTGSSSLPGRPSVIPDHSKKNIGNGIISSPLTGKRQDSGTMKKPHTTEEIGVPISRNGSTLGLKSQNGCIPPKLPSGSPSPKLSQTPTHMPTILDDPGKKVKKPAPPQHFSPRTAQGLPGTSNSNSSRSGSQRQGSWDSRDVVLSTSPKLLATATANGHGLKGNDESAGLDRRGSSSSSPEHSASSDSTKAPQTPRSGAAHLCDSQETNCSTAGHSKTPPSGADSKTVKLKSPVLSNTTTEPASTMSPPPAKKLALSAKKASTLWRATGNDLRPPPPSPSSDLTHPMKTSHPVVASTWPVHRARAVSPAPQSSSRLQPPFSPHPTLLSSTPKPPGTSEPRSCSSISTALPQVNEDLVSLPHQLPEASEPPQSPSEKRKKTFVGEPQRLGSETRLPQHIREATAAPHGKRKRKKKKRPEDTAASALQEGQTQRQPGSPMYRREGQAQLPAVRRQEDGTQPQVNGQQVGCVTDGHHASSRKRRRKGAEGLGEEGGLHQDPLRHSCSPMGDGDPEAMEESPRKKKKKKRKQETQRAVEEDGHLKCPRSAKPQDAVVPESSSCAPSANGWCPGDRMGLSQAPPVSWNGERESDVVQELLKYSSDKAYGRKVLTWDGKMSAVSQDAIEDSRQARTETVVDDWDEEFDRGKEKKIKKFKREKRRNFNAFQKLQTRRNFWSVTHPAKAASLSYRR
Method in brief: as §1

USP38 = biological target: T2, USP38 (UniProt Q8NB14)
T2 sequence (whole entry): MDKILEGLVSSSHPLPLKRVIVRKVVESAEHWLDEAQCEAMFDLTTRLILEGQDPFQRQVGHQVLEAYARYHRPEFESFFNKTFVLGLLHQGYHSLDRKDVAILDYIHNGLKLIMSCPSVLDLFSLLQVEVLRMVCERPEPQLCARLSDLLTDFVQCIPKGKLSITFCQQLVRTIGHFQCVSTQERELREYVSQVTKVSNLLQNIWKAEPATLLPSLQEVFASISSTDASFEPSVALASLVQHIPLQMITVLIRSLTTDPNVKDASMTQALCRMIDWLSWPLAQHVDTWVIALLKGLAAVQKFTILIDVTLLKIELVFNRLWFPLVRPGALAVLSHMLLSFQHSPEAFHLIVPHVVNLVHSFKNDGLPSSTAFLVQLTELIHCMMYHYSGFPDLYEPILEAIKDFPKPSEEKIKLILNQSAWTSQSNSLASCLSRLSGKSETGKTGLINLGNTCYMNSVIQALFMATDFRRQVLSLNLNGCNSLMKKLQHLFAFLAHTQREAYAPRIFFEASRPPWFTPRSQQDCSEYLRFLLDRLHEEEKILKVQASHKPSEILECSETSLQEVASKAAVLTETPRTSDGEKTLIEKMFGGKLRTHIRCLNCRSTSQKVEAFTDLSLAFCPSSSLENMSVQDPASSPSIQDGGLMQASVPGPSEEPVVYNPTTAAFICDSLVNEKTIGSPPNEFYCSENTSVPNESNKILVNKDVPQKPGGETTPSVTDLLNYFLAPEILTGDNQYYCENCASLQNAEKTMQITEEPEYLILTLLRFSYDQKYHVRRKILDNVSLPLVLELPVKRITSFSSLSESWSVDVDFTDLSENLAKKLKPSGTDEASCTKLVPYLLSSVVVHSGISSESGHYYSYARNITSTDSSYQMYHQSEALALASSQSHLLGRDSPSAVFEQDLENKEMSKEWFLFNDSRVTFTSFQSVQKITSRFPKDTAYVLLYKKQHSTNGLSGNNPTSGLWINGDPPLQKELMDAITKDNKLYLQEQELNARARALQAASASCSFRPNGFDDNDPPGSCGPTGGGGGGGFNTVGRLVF
Method in brief: as §1

USP39 = biological target: T3, USP39 (UniProt Q53GS9)
T3 sequence (whole entry): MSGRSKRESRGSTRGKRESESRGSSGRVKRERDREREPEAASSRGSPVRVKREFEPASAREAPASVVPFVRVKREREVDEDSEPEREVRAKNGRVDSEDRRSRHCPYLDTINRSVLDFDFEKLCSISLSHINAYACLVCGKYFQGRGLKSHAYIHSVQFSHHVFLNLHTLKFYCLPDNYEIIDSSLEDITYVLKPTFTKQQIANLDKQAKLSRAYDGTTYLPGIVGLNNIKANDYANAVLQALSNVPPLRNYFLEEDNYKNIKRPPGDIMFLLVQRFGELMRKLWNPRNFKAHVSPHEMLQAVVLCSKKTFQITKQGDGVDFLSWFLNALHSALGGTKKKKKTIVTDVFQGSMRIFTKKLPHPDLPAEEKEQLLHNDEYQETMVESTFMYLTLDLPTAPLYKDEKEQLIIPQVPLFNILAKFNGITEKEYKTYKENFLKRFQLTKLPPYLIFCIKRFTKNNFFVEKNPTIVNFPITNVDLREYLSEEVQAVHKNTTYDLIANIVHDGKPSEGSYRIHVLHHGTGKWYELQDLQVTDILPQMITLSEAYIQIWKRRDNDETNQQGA
Method in brief: as §1

USP4 = biological target: T4, USP4 (UniProt Q13107)
T4 sequence (whole entry): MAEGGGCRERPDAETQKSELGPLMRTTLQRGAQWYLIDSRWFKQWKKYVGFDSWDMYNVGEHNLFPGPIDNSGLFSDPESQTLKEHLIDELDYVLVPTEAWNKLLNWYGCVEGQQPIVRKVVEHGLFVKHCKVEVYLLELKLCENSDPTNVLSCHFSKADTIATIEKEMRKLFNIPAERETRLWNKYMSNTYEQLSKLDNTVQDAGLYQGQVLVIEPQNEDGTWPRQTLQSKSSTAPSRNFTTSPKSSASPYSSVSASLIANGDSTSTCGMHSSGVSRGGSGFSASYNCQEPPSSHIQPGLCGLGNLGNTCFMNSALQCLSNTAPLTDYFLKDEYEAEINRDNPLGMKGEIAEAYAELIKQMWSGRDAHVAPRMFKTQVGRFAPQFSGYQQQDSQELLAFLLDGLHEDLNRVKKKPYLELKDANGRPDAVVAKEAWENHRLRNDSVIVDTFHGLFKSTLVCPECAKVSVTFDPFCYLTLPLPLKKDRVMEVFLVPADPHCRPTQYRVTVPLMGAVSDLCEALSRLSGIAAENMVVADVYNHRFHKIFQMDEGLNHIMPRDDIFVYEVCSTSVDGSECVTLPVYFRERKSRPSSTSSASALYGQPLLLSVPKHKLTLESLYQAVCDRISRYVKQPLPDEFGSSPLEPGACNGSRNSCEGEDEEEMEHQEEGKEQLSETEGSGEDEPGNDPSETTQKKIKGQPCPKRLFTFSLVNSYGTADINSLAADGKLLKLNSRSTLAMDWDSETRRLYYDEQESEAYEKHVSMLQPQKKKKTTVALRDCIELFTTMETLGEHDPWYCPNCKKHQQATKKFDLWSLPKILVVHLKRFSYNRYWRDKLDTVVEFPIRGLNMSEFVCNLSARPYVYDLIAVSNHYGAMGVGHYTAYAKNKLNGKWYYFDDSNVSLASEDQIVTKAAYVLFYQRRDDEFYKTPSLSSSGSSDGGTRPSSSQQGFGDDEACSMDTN
Method in brief: as §1

Measured: log2 ratio of Biotin-Ahx-Ub-VS probe labelling

O=C(CCl)N1CCC(c2noc3cc(F)ccc23)CC1
inactive: USP34 -0.276 | USP36 -0.165 | USP38 0.108 | USP39 0.43 | USP4 -0.235
